Compound activity from PubChem.
The entries come from a sample that favours hits as a whole.
AMA1 RON2 block = qHTS for Inhibitors of AMA1-RON; Towards Development of Antimalarial Drug Lead: Primary Screen. Plasmodium falciparum AMA1 (3D7) - RON2 peptide interaction. AID 720542, 2013. AlphaScreen AMA1-biotinylated RON2 peptide binding. 360,000 tested, 0.2% active. Potency, µM (titrated, usually from 58.2 µM), for the others: at the top dose activity change, negative = inhibition, actives largely listed as inhibitors; active = well fitted inhibition curve with a large enough effect; inconclusive = small, poorly fitted or top-dose-only effect; inactive = no such curve, though single readings can be large or run the other way;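 note: potency is the fitted concentration of half-maximal effect; 0% = vehicle wells and -100% = peptide control; nearly all actives have a fitted effect of over 45% in size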
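AMA1 (3D7) with his tag at 25 nM final met compounds first, then biotinylated RON2 peptide at 25 nM; detection used donor plus acceptor beads, 10 µg/mL apiece, read by AlphaScreen after 30 min at room temperature.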
Lassa entry inh = qHTS for Inhibitors of binding or entry into cells for Lassa Virus | Lassa virus pseudotype entry inhibition, cell reporter | Potency, µM (doses to about 37.9 µM), inactives show at the top dose activity change, negative = inhibition, most hits filed as inhibitors | 300,000 tested, 1.2% active | AID 540256, 2011; calls by dose curve; tested in HEK293 cells; note: potency is the fitted concentration of half-maximal effect; % is set by controls: 0 for no effect and ±100 for the full control effect; nearly all actives have a fitted effect of over 50% in size
Cycloheximide cs = Cycloheximide Counterscreen for Small Molecule Inhibitors of Shiga Toxin; cell reporter, cycloheximide protein synthesis inhibition counterscreen; max response, %; 300,000 tested, 12% active; AID 2314, 2010; in the data active = max response mostly above about 13%, no sharp cut-off; inactive = mostly below about 14%; note: read at 38.3 µM for the half of the compounds with a filed dose; 0% is about no effect
Marburg entry inh = qHTS for inhibitors of binding or entry into cells for Marburg Virus; Marburg virus pseudotyped entry inhibition, cell reporter; Potency, µM (highest dose often 37.8 µM), for inactives: top-dose activity change, negative = inhibition, hits mostly inhibitors; 300,000 tested, 1.8% active; AID 540276, 2011; calls by dose curve; tested in HEK293 cells; note: potency is the fitted concentration of half-maximal effect; % is set by controls: 0 for no effect and ±100 for the full control effect
Shiga inhibitor = A qHTS for Small Molecule Inhibitors of Shiga Toxin | Vero cells, Shiga toxin protein synthesis inhibition reporter | AID 2315, 2010 | inhibition, % at 38.7 µM | 290,000 tested, 9.2% active; in the data active = inhibition mostly above about 28%, no sharp cut-off; inactive = mostly below about 43%; note: 0% is about no effect
* hit, by the source's call; [ ] = dose if it differs, or a comment.

Screening CC(C1CC2CCC1C2)n1c(COc2ccccc2F)nnc1SCC(N)=O (centres undefined) returned AMA1 RON2 block -7%, Lassa entry inh 0%, Cycloheximide cs -2, Marburg entry inh inconclusive and Shiga inhibitor -26.
CCN(CC)C(=O)Cn1cc(C(=O)C(=O)NCCc2c[nH]c3ccccc23)c2ccccc21 was read as AMA1 RON2 block -14%, Cycloheximide cs -2 and Shiga inhibitor -9.
`Cc1nnc(SCc2cccc(Oc3ccccc3)c2)n1N` gave AMA1 RON2 block 17%, Lassa entry inh 8%, Cycloheximide cs 21*, Marburg entry inh inconclusive and Shiga inhibitor 5.
Screening Cc1nn(CC2CCCCC2)c(N)c1-c1ccccc1 returned AMA1 RON2 block -1%, Lassa entry inh 21%, Cycloheximide cs 44*, Marburg entry inh 9% and Shiga inhibitor 65*.
CCC1=NN=C(c2ccc(F)cc2)C(c2c[nH]c3ccccc23)N1O (centres undefined) was read as AMA1 RON2 block 17%, Lassa entry inh 16%, Cycloheximide cs 28, Marburg entry inh inconclusive and Shiga inhibitor 74*.
`COc1ccc(C)cc1S(=O)(=O)Nc1ccc2c(c1)OCCO2` gave AMA1 RON2 block 3% and Cycloheximide cs 2.
`O=[N+]([O-])c1ccc(/C=C/c2ccc3cccc(O)c3n2)cc1` gave AMA1 RON2 block 63%, Cycloheximide cs 60* and Shiga inhibitor 98*.
`CN1CCc2c(sc(NC(=O)C3CCN(S(=O)(=O)c4cccs4)CC3)c2C(N)=O)C1` gave AMA1 RON2 block 9%, Lassa entry inh inconclusive and Marburg entry inh 2%.
O=C(Nc1ccccc1)Oc1ccc[nH]c1=O was read as AMA1 RON2 block -5%, Cycloheximide cs 21* and Shiga inhibitor 16.
Cc1cc(C)n(-c2nc(NCCN(C)C)c3c4c(sc3n2)COC(C)(C)C4)n1 was read as AMA1 RON2 block 9%, Lassa entry inh 13µM*, Cycloheximide cs 8, Marburg entry inh 7.1µM* and Shiga inhibitor 10.
`COc1ccc(/C=C2\C(=O)N(c3c(Cl)cc(Cl)cc3Cl)N=C2NC(=O)c2cccc([N+](=O)[O-])c2)cc1` gave AMA1 RON2 block 63%, Lassa entry inh 23%, Cycloheximide cs -1, Marburg entry inh 0% and Shiga inhibitor -15.
`COc1ccc2nc(-c3ccccn3)[nH]c2c1` gave AMA1 RON2 block 58%, Cycloheximide cs 36* and Shiga inhibitor 59*.
For Cc1nn2c(COc3ccc(NC(=O)C(C)C)cc3)nnc2c2ccccc12 the results were AMA1 RON2 block -1%, Lassa entry inh inconclusive, Cycloheximide cs 6, Marburg entry inh -1% and Shiga inhibitor 12.
Screening CC1CCN(S(=O)(=O)c2ccc(NC(=O)Cc3cccs3)cc2)CC1 returned AMA1 RON2 block 5%, Lassa entry inh 2%, Cycloheximide cs -4, Marburg entry inh -26% and Shiga inhibitor -27.
`O=C(Nc1ccccc1[N+](=O)[O-])c1cccc(N2C(=O)CCC2=O)c1` gave AMA1 RON2 block 3%, Lassa entry inh 25%, Cycloheximide cs 4, Marburg entry inh 12% and Shiga inhibitor 49.
`O=C1NC(=O)C2(CCCCCCC2)N1` gave AMA1 RON2 block 2%, Lassa entry inh 9%[46.1 µM] and Marburg entry inh 1%[46.1 µM].
Screening CCOC(=O)Cn1c(C)[n+](CC(=O)c2ccccc2)c2ccccc21 returned AMA1 RON2 block -10%, Lassa entry inh -2%[46.1 µM], Cycloheximide cs -4, Marburg entry inh 16%[46.1 µM] and Shiga inhibitor -3.
Screening Cc1ccc(N2C(=O)c3ccc(N)cc3C2=O)cc1C returned AMA1 RON2 block 0%, Lassa entry inh 3%, Cycloheximide cs 31*, Marburg entry inh 2% and Shiga inhibitor 119*.
For Nc1ccc2c(Cl)cc(Cl)cc2c1 the results were AMA1 RON2 block 4%.
O=C(NCc1ccncc1)C(=O)Nc1nc2ccccc2s1 was read as AMA1 RON2 block 23%, Lassa entry inh 2%, Cycloheximide cs 42*, Marburg entry inh 26% and Shiga inhibitor 52*.
For Cc1cc(C(=O)Nc2ccc3c(c2)OCCO3)nn1C(C)(C)C the results were AMA1 RON2 block 2%, Cycloheximide cs 79* and Shiga inhibitor 140*.
Screening COc1cccc(NC(=O)CN2CCC(C)CC2)c1 returned AMA1 RON2 block 7%, Lassa entry inh 11%, Cycloheximide cs 30*, Marburg entry inh 5% and Shiga inhibitor 35*.
Screening CCOc1ccc(N(CC(=O)Nc2ccccc2C(=O)N2CCCC2)S(C)(=O)=O)cc1 returned AMA1 RON2 block 0%, Lassa entry inh -3%, Cycloheximide cs -5, Marburg entry inh -32%[46.1 µM] and Shiga inhibitor -11.
CC(=O)NC12CC3CC(C1)CC(C(=O)N1CCN(S(=O)(=O)c4cccc(C(F)(F)F)c4)CC1)(C3)C2 was read as AMA1 RON2 block 7%, Lassa entry inh inconclusive and Marburg entry inh -13%.
COc1ccc(CN2CCN(Cc3ccccc3)CC2)c(OC)c1 was read as AMA1 RON2 block 41%, Lassa entry inh -19%[14.3 µM], Cycloheximide cs -3, Marburg entry inh 18µM* and Shiga inhibitor 1.
COc1ccc(Br)cc1C(=O)Nc1nc2ccc(F)cc2s1 was read as Lassa entry inh 8%[46.1 µM] and Marburg entry inh inconclusive.
For Cc1cc(C(F)(F)F)c(C#N)c(SCC(=O)Nc2nc3cc(Br)ccc3s2)n1 the results were AMA1 RON2 block -7%, Lassa entry inh inconclusive, Cycloheximide cs 39*, Marburg entry inh inconclusive and Shiga inhibitor 33*.
`CCCN(Cc1cccs1)C(=O)Nc1cc(C)ccc1OC` gave Lassa entry inh 17%[46.1 µM] and Marburg entry inh 5%[46.1 µM].
O=C(NC(=S)Nc1ccc(CN2CCOCC2)cc1)c1ccccc1[N+](=O)[O-] was read as AMA1 RON2 block 11%, Cycloheximide cs 13 and Shiga inhibitor 2.
`Cc1ccc(NC(=O)CN(C)C(=O)c2cccc(S(=O)(=O)N3CCc4ccccc43)c2)cc1` gave AMA1 RON2 block -7%.
`Cc1nc2c([nH]c3ccccc32)c(=O)n1N` gave AMA1 RON2 block -2%, Lassa entry inh 0%, Cycloheximide cs 28*, Marburg entry inh -6%[46.1 µM] and Shiga inhibitor 88.
CCc1nnc(NC(=O)c2ccc(NC(=O)C(C)C)cc2)s1 was read as AMA1 RON2 block -2%, Cycloheximide cs 41* and Shiga inhibitor 99*.
Screening CCCn1c(-c2ccc[nH]c2=O)nc2ccccc21 returned AMA1 RON2 block 1%, Lassa entry inh 18%[46.1 µM], Cycloheximide cs -1, Marburg entry inh 8%[46.1 µM] and Shiga inhibitor -3.
Screening COc1ccc2c(c1)c(=O)c(S(=O)(=O)c1ccc(F)cc1)cn2Cc1ccccc1Cl returned Lassa entry inh 5%[46.1 µM] and Marburg entry inh 20%[46.1 µM].
Screening CCOc1ccc(CCNc2ncnc3onc(-c4ccc(Cl)cc4)c23)cc1 returned Lassa entry inh -23%[46.1 µM].
